In paper PMC5540273 (PLoS ONE, 2017):

What follows are molecules tested on MAP3K3. Settings: concentration: 1 μM, replicates: in singlicate; n = 1.
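Note: KINOMEscan kinase panel screen.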

Row | Structure (SMILES) | %Inh [%]
1 | COc1ccc(Nc2nccc(NCCNC(=O)c3cc4ccccc4s3)n2)cc1 [GSK1379896] | 0
2 | Clc1ccc(-c2nn3ncccc3c2-c2ccnc(Nc3ccc4c(c3)OCCO4)n2)cc1 [GW829116] | 2
3 | O=C(Nc1cccc(-c2nn3ncccc3c2-c2ccnc(Nc3ccccc3)n2)c1)c1c(F)cccc1F [GSK198271] | 0
4 | Nc1ncc(-c2ccc3nccc(-c4ccncc4)c3c2)cc1S(=O)(=O)N1CCOCC1 [GSK1627798] | 0
5 | Cl.c1ccc(-c2ccc3c(Nc4ccc5[nH]ccc5c4)ccnc3c2)nc1 [GW440138] | 0
6 | COc1cccc(C2=C(Nc3ccc(Cl)c(C(=O)O)c3)C(=O)NC2=O)c1 [SB-390769] | 0
7 | O=C(Nc1n[nH]c2cc(-c3ccoc3)ccc12)C1CC1 [SB-738481] | 50
8 | CCS(=O)(=O)c1ccc(OC)c(Nc2nccc(-c3c(-c4cccc(NC(=O)c5c(F)cccc5F)c4)nn4ncccc34)n2)c1 [GSK326180] | 0
9 | CN(c1ccc(NC(=O)Nc2cc(C(F)(F)F)ccc2F)cc1)c1ccnc(Nc2ccc(S(N)(=O)=O)cc2)n1 [GW809893] | 15
10 | Oc1cc(Nc2ccnc3cc(I)ccc23)ccc1F [GW552771] | 0
11 | CC(=O)N1CCN(c2ccc(Nc3nccc(-c4sc(C(C)C)nc4-c4cccc(NS(=O)(=O)c5cccc(Cl)c5)c4)n3)cn2)CC1 [GSK1660437] | 7
12 | Cn1cc(-c2ccc3c(c2)CCN3C(=O)Cc2cccc(Cl)c2)c2c(N)ncnc21 [GSK2606590] | 56
